Reference: PubChem BioAssay AID1159580 (chemical genetic matrix, 2015)
Values joined by “and” are separate entries in the source; they are usually repeats but may differ in a detail not shown here. Identical values can stand only once. Out of some 5,500 compounds screened, about 2,000 (36%) were called active. About 18% were inconclusive and are not listed. Rule as the data show it: active = normalized growth mostly below about 0.91 (no sharp cut-off); inconclusive = no clear call, values can overlap the other calls; inactive = mostly above about 0.92. Some of the results follow.

Assay: chemical genetic growth profiling, strain panel (AID 1159580);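 also: tested at 20 µM; growth read once vehicle control cultures reached saturation at 30 °C; 1 = growth at the plate median or of vehicle wells; lower values mean less growth of the strain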
Settings: S. cerevisiae deletion strains, growth OD

Measured: normalized growth

Cc1ccc2c(c1)CC[C@H]1CC(=O)CC[C@]21C
inactive: locus YAL013W, strain DEP1, active compounds read low 1.01 | locus YAL021C, strain ccr4, active compounds read low 0.991 | locus YAL026C, strain drs2, active compounds read low 1.01 | locus YAL030W, strain snc1, active compounds read low 1.01 | locus YBL061C, strain skt5, active compounds read low 1 | locus YBR009C, strain hhf1, active compounds read low 1 | locus YBR021W, strain FUR4, active compounds read low 0.971 | locus YBR023C, strain chs3, active compounds read low 0.998 | locus YBR171W, strain sec66, active compounds read low 0.992 | locus YBR229C, strain ROT2, active compounds read low 0.997 | locus YBR231C, strain swc5, active compounds read low 1.01 | locus YBR279W, strain paf1, active compounds read low 1.01 | locus YCL011C, strain gbp2, active compounds read low 0.995 | locus YCL016C, strain dcc1, active compounds read low 1.01 | locus YCL029C, strain bik1, active compounds read low 0.991 | locus YCL069W, strain vba3, active compounds read low 0.995 | locus YCR088W, strain abp1, active compounds read low 0.998 | locus YDL005C, strain med2, active compounds read low 1.01 | locus YDL035C, strain GPR1, active compounds read low 0.973 | locus YDL040C, strain nat1, active compounds read low 1 | locus YDL074C, strain BRE1, active compounds read low 0.971 | locus YDL101C, strain DUN1, active compounds read low 1.01 | locus YDL134C, strain PPH21, active compounds read low 1 | locus YDL185W, strain tfp1, active compounds read low 0.983 | locus YDL192W, strain arf1, active compounds read low 0.974 | locus YDR001C, strain nth1, active compounds read low 0.998 | locus YDR069C, strain doa4, active compounds read low 1.01 | locus YDR101C, strain arx1, active compounds read low 0.97 | locus YDR137W, strain rgp1, active compounds read low 0.956 | locus YDR150W, strain NUM1, active compounds read low 1 | locus YDR159W, strain sac3, active compounds read low 1.01 | locus YDR162C, strain NBP2, active compounds read low 0.974 | locus YDR195W, strain ref2 1.05 | locus YDR297W, strain sur2, active compounds read low 0.991 | locus YDR318W, strain mcm21, active compounds read low 0.972 | locus YDR334W, strain swr1, active compounds read low 1.01 | locus YDR335W, strain msn5, active compounds read low 1 | locus YDR388W, active compounds read low 0.979 | locus YDR392W, strain spt3, active compounds read low 0.983 | locus YDR502C, strain sam2, active compounds read low 0.968 | locus YEL003W, strain gim4, active compounds read low 0.991 | locus YEL037C, strain rad23, active compounds read low 1.01 | locus YEL061C, strain CIN8 (second series), active compounds read low 0.993 | locus YEL061C, strain CIN8, active compounds read low 1 | locus YER015W, strain faa2, active compounds read low 1.01 | locus YER016W, strain bim1, active compounds read low 1 | locus YER110C, active compounds read low 0.966 | locus YER111C, strain swi4, active compounds read low 0.991 | locus YER155C, strain BEM2 (second series), active compounds read low 0.978 | locus YER155C, strain BEM2, active compounds read low 0.997 | locus YER167W, strain BCK2, active compounds read low 0.991 | locus YFR010W, strain ubp6, active compounds read low 1.01 | locus YGL078C, strain dbp3, active compounds read low 0.989 | locus YGL086W, strain mad1, active compounds read low 0.981 | locus YGL167C, strain pmr1, active compounds read low 0.998 | locus YGL173C, strain kem1, active compounds read low 0.982 | locus YGL227W, strain vid30, active compounds read low 1 | locus YGL240W, strain doc1, active compounds read low 0.987 | locus YGL248W, strain PDE1, active compounds read low 0.993 | locus YGL253W, strain hxk2, active compounds read low 1 | locus YGR078C, strain PAC10, active compounds read low 0.982 | locus YGR135W, strain pre9, active compounds read low 0.959 | locus YGR229C, strain SMI1, active compounds read low 1.01 | locus YGR252W, strain gcn5, active compounds read low 0.881 | locus YHR013C, strain ard1, active compounds read low 1.02 | locus YHR027C, strain rpn1, active compounds read low 1.01 | locus YHR030C, strain SLT2, active compounds read low 0.996 and 0.98 | locus YHR079C, strain IRE1 (second series), active compounds read low 0.969 | locus YHR079C, strain IRE1, active compounds read low 0.973 | locus YHR094C, strain hxt1, active compounds read low 0.995 | locus YHR129C, strain ARP1, active compounds read low 0.996 | locus YHR142W, strain chs7, active compounds read low 0.985 | locus YHR200W, strain rpn10, active compounds read low 0.979 | locus YIL066C, strain RNR3, active compounds read low 0.993 | locus YIL073C, strain SPO22, active compounds read low 0.965 | locus YIL125W, strain kgd1, active compounds read low 0.999 | locus YIR030C, strain dcg1, active compounds read low 0.974 | locus YJL092W, strain hpr5, active compounds read low 1 | locus YJL095W, strain BCK1 (second series), active compounds read low 1.01 | locus YJL095W, strain BCK1, active compounds read low 0.967 and 0.983 | locus YJL115W, strain asf1, active compounds read low 1.01 | locus YJL129C, strain trk1, active compounds read low 1 | locus YJL134W, strain LCB3, active compounds read low 0.997 | locus YJL154C, strain vps35, active compounds read low 0.993 | locus YJL164C, strain tpk1, active compounds read low 0.992 | locus YJL166W, strain qcr8, active compounds read low 0.995 | locus YJL168C, strain set2, active compounds read low 0.971 | locus YJL187C, strain SWE1 (second series), active compounds read low 1.01 | locus YJR043C, strain POL32, active compounds read low 0.967 | locus YJR066W, strain TOR1, active compounds read low 0.897 | locus YJR075W, strain HOC1, active compounds read low 1
